According to the supplement of paper PMC12645437, “Orthogonal IMiD-Degron Pairs Induce Selective Protein Degradation in Cells” (ACS Chemical Biology, 2025):
Over roughly 8,300 sequences, “log2 fold change of degron read counts, EGFP-low vs EGFP+ sorted cells (limma voom), compound-induced degradation” has its median near -1.1; the highest 2% begin near 3.2. Shown is part of a subset that was picked to be rich in the highest values.

Biological target: T1, CRBN, Q96SW2
T1 chain: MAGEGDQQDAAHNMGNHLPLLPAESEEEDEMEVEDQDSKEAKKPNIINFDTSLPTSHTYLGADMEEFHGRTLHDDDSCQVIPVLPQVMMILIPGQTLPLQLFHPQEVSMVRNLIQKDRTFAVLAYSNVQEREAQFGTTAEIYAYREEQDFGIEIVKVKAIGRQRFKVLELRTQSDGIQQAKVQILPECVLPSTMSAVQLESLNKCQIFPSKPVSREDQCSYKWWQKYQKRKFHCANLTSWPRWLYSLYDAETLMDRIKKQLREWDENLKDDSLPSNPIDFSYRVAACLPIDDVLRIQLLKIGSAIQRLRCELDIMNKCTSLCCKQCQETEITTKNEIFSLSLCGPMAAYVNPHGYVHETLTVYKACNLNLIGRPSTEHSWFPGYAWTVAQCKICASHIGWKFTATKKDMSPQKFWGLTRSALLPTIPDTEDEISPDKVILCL
Test: log2 fold change of degron read counts, EGFP-low vs EGFP+ sorted cells (limma voom), compound-induced degradation; higher = more compound-induced degradation of the degron-EGFP fusion; degrons are variants of IKZF1/3 zinc finger 2; compound dose not given here
Settings: Jurkat, 18 h

[1] = compound: compound 19 (5-tert-butyl-thalidomide)
[2] = compound: compound 22 (5-morpholino-thalidomide)
[3] = compound: compound 33 (diphenyl IMiD analogue)
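Note: pooled lentiviral library of zinc finger degron-EGFP fusions in mCherry-positive Jurkat cells, FACS-sorted after compound exposure, with degron abundance counted by next-generation sequencing.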

| Sequence | log2 fold change of degron read counts [1] | log2 fold change of degron read counts [2] | log2 fold change of degron read counts [3] | log2 fold change of degron read counts (compound: thalidomide) |
| --- | --- | --- | --- | --- |
| LYCNQCGFFCTQKGNLLRHIKL [46L_47Y_49N_50Q_52G_53F_54F_55C_67L_, Q9UKT9] | -0.205 | -0.821 | -0.706 | -0.795 |
| FFCDICGAGFTQKGNLLRHIKL [46F_47F_49D_50I_52G_53A_54G_55F_67L_, Q9UKT9] | 2.9 | 1.78 | 0.35 | -0.766 |
| FQCNQCGHIFTQKGNLLRHIKL [46F_47Q_49N_50Q_52G_53H_54I_55F_67L_, Q9UKT9] | -2.78 | -2.92 | -2.91 | -2.7 |
| FICNQCGAAFTQKGNLLRHIKL [46F_47I_49N_50Q_52G_53A_54A_55F_67L_, Q9UKT9] | -2.19 | -0.99 | -0.297 | -0.649 |
| LCCEICGFNCTQKGNLLRHIKL [46L_47C_49E_50I_52G_53F_54N_55C_67L_, Q9UKT9] | -0.957 | -1.02 | 0.0485 | 0.0948 |
| FECPICGAKFTQKGNLLRHIKL [46F_47E_49P_50I_52G_53A_54K_55F_67L_, Q9UKT9] | 0.543 | -0.648 | 0.0161 | 3 |
| FSCNICGAEFTQKGNLLRHIKL [46F_47S_49N_50I_52G_53A_54E_55F_67L_, Q9UKT9] | -0.854 | 0.252 | 0.443 | 0.069 |
| FYCEICGAPFTQKGNLLRHIKL [46F_47Y_49E_50I_52G_53A_54P_55F_67L_, Q9UKT9] | 3.86 | 3.74 | 3.06 | 2.44 |
| FMCEICGADFTQKGNLLRHIKL [46F_47M_49E_50I_52G_53A_54D_55F_67L_, Q9UKT9] | -1.98 | -1.6 | 1.99 | -0.153 |
| FVCEICGAMFTQKGNLLRHIKL [46F_47V_49E_50I_52G_53A_54M_55F_67L_, Q9UKT9] | 0.202 | 0.968 | 1.67 | 2.16 |
| FFCEICGAPFTQKGNLLRHIKL [46F_47F_49E_50I_52G_53A_54P_55F_67L_, Q9UKT9] | 3.4 | 3.34 | 2.28 | 1.95 |
| FVCEICGADFTQKGNLLRHIKL [46F_47V_49E_50I_52G_53A_54D_55F_67L_, Q9UKT9] | -1.49 | -0.553 | -0.517 | 0.943 |
| FVCEICGAPFTQKGNLLRHIKL [46F_47V_49E_50I_52G_53A_54P_55F_67L_, Q9UKT9] | 3.26 | 3.62 | 2.49 | 3.65 |
| FFCEICGHPFTQKGNLLRHIKL [46F_47F_49E_50I_52G_53H_54P_55F_67L_, Q9UKT9] | 0.211 | -0.726 | -0.864 | -1.23 |
| FFCEICGADFTQKGNLLRHIKL [46F_47F_49E_50I_52G_53A_54D_55F_67L_, Q9UKT9] | 0.436 | 1.48 | -0.411 | -0.679 |
| FMCEICGHPFTQKGNLLRHIKL [46F_47M_49E_50I_52G_53H_54P_55F_67L_, Q9UKT9] | -1.77 | -1.41 | 0.426 | -0.396 |
| FYCEICGADFTQKGNLLRHIKL [46F_47Y_49E_50I_52G_53A_54D_55F_67L_, Q9UKT9] | 1.04 | 1.57 | 0.298 | -1.13 |
| FMCEICGAPFTQKGNLLRHIKL [46F_47M_49E_50I_52G_53A_54P_55F_67L_, Q9UKT9] | 3.59 | 3.43 | 3.13 | 2.94 |
| FYCEQCGAPFTQKGNLLRHIKL [46F_47Y_49E_50Q_52G_53A_54P_55F_67L_, Q9UKT9] | 1.97 | 1.06 | 0.568 | -1.07 |
| FQCPQCGAMFTQKGNLLRHIKL [46F_47Q_49P_50Q_52G_53A_54M_55F_67L_, Q9UKT9] | -1.88 | -0.122 | 0.828 | 2.53 |
| LCCNQCGFMCTQKGNLLRHIKL [46L_47C_49N_50Q_52G_53F_54M_55C_67L_, Q9UKT9] | -1.73 | -2.27 | -1.57 | -1.43 |
| FVCDVCGAVFTQKGNLLRHIKL [46F_47V_49D_50V_52G_53A_54V_55F_67L_, Q9UKT9] | -2.2 | -1.22 | 0.29 | -0.895 |
| FQCNQCGAYFTQKGNLLRHIKL [46F_47Q_49N_50Q_52G_53A_54Y_55F_67L_, Q9UKT9] | -2.89 | -2.26 | -1.84 | -0.227 |
| FTCPQCGAQFTQKGNLLRHIKL [46F_47T_49P_50Q_52G_53A_54Q_55F_67L_, Q9UKT9] | -2.03 | 0.309 | 1.83 | 1.07 |
| LECPICGFGCTQKGNLLRHIKL [46L_47E_49P_50I_52G_53F_54G_55C_67L_, Q9UKT9] | 0.698 | -0.66 | 1.1 | 2.27 |
| FNCNQCGHVFTQKGNLLRHIKL [46F_47N_49N_50Q_52G_53H_54V_55F_67L_, Q9UKT9] | -2.33 | -2.54 | -2.77 | -2.34 |
| FECPICGHPFTQKGNLLRHIKL [46F_47E_49P_50I_52G_53H_54P_55F_67L_, Q9UKT9] | -2.51 | -2.54 | -0.989 | -0.173 |
| FFCPICGHGFTQKGNLLRHIKL [46F_47F_49P_50I_52G_53H_54G_55F_67L_, Q9UKT9] | -1.02 | -1.29 | -0.968 | -1.48 |
